In PubChem BioAssay (NCI):
About 83,000 compounds went through this panel and 20% of them were active in at least one assay; those are over-represented in the sample as a whole.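 Activity criterion: percent growth below 10, measured after cells in 96-well plates were exposed to a single compound concentration for 48 hours.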 A number with no mark means an inactive call. Active and inactive are the calls of the source.

System: HL-60(TB) leukemia
Test: NCI-60 one-dose screen, 48 h (100 = growth as untreated, 0 = no growth, -100 = all killed)
Conditions: 10 µM unless noted

Structure (SMILES)	growth
O=c1c2cnn(-c3ccccc3)c2n2c(CN3CCOCC3)nnc2n1-c1ccccc1	102%
CC(/C=C1\SC(=S)N(CC(=O)NC(Cc2c[nH]c3ccccc23)C(=O)O)C1=O)=C\c1ccccc1 (stereo not drawn)	100%
COc1ccc(/C(C)=C(\c2ccc(Cl)cc2)c2ccc(OCCN3CCCCCC3)cc2)cc1F	-15.4% (active)
